DT40 TDP1 CPT = DT40-hTDP1 cell growth loss with CPT | Potency, µM (titrated, usually from 46.2 µM), for the others: top-dose activity change, negative = growth inhibition, actives largely listed as inhibitors | 12% of 420,000 active | chicken DT40 Tdp1-/-;hTDP1 cells + 20 nM CPT, ATP luminescence, 48 h; further: on the % scale 0 is the no-effect control and ±100 the full control effect; nearly all actives have a fitted effect of over 55% in size
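Chicken DT40 Tdp1-/- cells complemented with human TDP1, 400 cells/well, exposed to compounds plus 20 nM camptothecin for at least 48 h at 37 C; viability read as ATP content by CellTiter-Glo luminescence.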
DT40 TDP1 no CPT = qHTS for Inhibitors of human tyrosyl-DNA phosphodiesterase 1 (TDP1): qHTS in cells in absence of CPT; DT40 Tdp1-/- hTDP1 cells, no CPT, ATP luminescence, 48 h; Potency, µM (series often up to 46.2 µM), without a hit: at the top dose activity change, negative = growth inhibition, most hits filed as inhibitors; 15% of 420,000 active; AID 686978, 2013; further: on the % scale 0 is the no-effect control and ±100 the full control effect; nearly all actives have a fitted effect of over 55% in size
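No-CPT arm: Tdp1-/-;hTDP1 DT40 cells (400/well) plus compounds, incubated ≥48 hr at 37 °C. Readout CellTiter-Glo luminescence.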
ClpP mod = qHTS Assay for Activators of ClpP. purified B. subtilis ClpP, FRET peptide cleavage, 20 min. 1.9% of 340,000 active. Potency, µM (titrated, usually from 57.5 µM), for inactives: at the top dose activity change, negative = active. ATP-dependent Clp protease proteolytic subunit (Bacillus subtilis (strain 168)), P80244. AID 651965, 2013; active means well fitted falling curve with a large enough effect; inconclusive means small, poorly fitted or top-dose-only effect; inactive means no such curve, though single readings can be large or run the other way; further: the source files actives as falling curves though it sought activators and does not explain the sign; nearly all actives have a fitted effect of over 65% in size
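ClpP 10 microg/mL final, pH 8 Tris/KCl buffer with BSA, glycerol, Tween-20; compound pinned in; FRET-FV substrate; RT 20 min; Ex320/Em430; ΔFRET vs ADEP 5.8 microM, DMSO, no enzyme.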
TDP1 block = inhibitors of human tyrosyl-DNA phosphodiesterase TDP1; recombinant TDP1, AlphaScreen DNA substrate cleavage; Potency, µM (series often up to 130 µM), without a hit: at the highest dose activity change, negative = inhibition, actives largely listed as inhibitors; 0.28% of 350,000 active; AID 485290; further: on the % scale 0 is the no-effect control and ±100 the full control effect; nearly all actives have a fitted effect of over 40% in size
Target sequence (Q9NUW8 whole entry, looked up): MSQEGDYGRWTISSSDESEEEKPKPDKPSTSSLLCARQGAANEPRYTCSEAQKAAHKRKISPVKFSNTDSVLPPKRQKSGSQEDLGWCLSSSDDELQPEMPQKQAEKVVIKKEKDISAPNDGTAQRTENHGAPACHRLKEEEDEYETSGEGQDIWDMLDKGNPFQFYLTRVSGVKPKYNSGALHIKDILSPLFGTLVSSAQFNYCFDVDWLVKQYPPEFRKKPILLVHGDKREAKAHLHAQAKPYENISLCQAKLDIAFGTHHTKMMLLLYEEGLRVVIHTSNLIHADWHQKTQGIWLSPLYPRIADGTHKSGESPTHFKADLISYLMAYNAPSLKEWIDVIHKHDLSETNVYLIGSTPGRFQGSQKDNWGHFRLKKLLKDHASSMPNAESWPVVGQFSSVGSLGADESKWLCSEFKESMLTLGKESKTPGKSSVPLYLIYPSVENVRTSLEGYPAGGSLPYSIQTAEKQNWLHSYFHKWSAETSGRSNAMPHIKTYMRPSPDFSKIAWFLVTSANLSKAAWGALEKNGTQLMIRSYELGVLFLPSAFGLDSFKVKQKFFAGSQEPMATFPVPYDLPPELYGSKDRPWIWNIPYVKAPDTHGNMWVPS
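Enzyme-compound mixtures sat 15 min at room temperature, followed by a 5 min reaction with 15 nM final substrate and 10 min with AlphaScreen beads. Recombinant human Tdp1 was used at 1 nM final.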
* marks the source's active call; other numbers are inactive results; ? = inconclusive; / = no result shown; [ ] = remark or other dose. This is a sample that favours compounds with a hit; in the whole collection about 17% have one here. Unless noted, the call rests on the fitted dose curve; in most records, active means well fitted curve in the direction sought with a large enough effect; inconclusive means small, poorly fitted or top-dose-only effect, or another doubt; inactive means no such curve, though single readings can be large; an effect the other way counts as inactive or inconclusive. Potency means the concentration at half of the fitted maximal effect.

SMILES | DT40 TDP1 CPT | DT40 TDP1 no CPT | ClpP mod | TDP1 block
COc1ccccc1OC(C)C(=O)N1CC(=O)Nc2ccccc21 (centres undefined) | -6% | -1% | / | 14%
Cc1onc(-c2c(Cl)cccc2Cl)c1C(=O)Nc1nc(C(C)(C)C)cs1 | ? | 23µM* | / | 7%
CC(=O)OC[C@@H]1O[C@@H](O/N=C2/C[C@@H](O)[C@@H](O)[C@@H]3[C@@H]4C(=O)N(C5CCCCC5)C(=O)[C@H]4CC[C@H]23)[C@H](OC(C)=O)[C@H](OC(C)=O)[C@@H]1OC(C)=O | / | / | / | 6%[21 µM]
CCc1nnc(NS(=O)(=O)c2ccc(NC(=S)NC(=O)/C=C/c3ccccc3)cc2)s1 | 17% | -18% | -2% | /
O=S(=O)(Nc1ccc2c3c(cccc13)CC2)c1ccccc1 | ? | 13µM* | -3% | /
CCCCOc1ccc(NC(=S)Nc2cc(C)nc(SCCCC)n2)cc1 | 5.8µM* | 2.9µM* | -2% | 4%
COc1ccc(/C(C)=N/NC(=O)CNC(=O)C(c2ccccc2)c2ccccc2)c(OC)c1 | ? | ? | 0% | 2%
CC(=O)Oc1ccc(Cl)cc1CN(C(C)=O)C1CCCCC1 | 23µM* | ? | / | /
COc1ccc(NC(=O)/C(C#N)=C/c2ccc(-c3ccc(Cl)c(C(=O)O)c3)o2)cc1 | 18µM* | ? | -2% | /
Cc1ccc(-c2nnn(CC(=O)N(Cc3ccco3)C(C(=O)NC3CCCC3)c3cccs3)n2)o1 (centres undefined) | ? | ? | -1% | 5%
Cc1ccc2cc(C)c(N3CCN(c4ccccn4)CC3)nc2c1 | 18µM* | ? | ? | -12%
CCOc1ccc(NC(=O)CCc2c(C)nc3cc(-c4ccccc4OC)nn3c2C)cc1 | ? | ? | 4% | -6%
Cc1cccc(N2CCN(C(=O)CCCn3c(=O)c4cccn4c4cccnc43)CC2)c1C | ? | 18µM* | -11% | 5%
c1ccc(COc2ncnc3c2ncn3CCCNCc2ccc3c(c2)OCO3)cc1 | ? | ? | 1% | /
CCc1nc2cc(C(=O)N(C)C3CCOC3)cc(NC(=O)c3ccccc3OC)c2n1C (centres undefined) | -3%[9.04 µM] | -19% | / | /
CC(C)NC(=O)C1(C)CCCCN1Cc1ccc(OCc2ccccc2)cc1 (centres undefined) | 2.3µM* | 1.6µM* | -1% | /
CCOC(=O)c1c(-c2ccccc2)oc2ccc(N(C(C)=O)S(=O)(=O)c3ccc(C)cc3)cc12 | 8.2µM* | 10µM* | 4% | /
Cc1nc(-c2cccc(S(=O)(=O)N3CCC(C(=O)NCc4ccccc4)CC3)c2)no1 | ? | ? | -1% | 0%
Nc1ccn([C@@H]2O[C@H](COS(=O)(=O)O)[C@@H](O)[C@H]2O)c(=O)n1 | 9.2µM* | 1.8µM* | -1% | 2%
C/C(=N\NC(=O)c1c(C)nc2ccccn12)c1ccc(O)cc1O | 3.7µM* | 3.7µM* | -12% | 3%
Cn1c(=O)c(Nc2ccc(Cl)cc2)c2c3c(cccc31)C(=O)c1ccccc1-2 | ? | 18µM* | / | 0%
CCN1CCN(C(=O)c2sc3ncnc(N4CCc5ccccc5C4)c3c2C)CC1 | ? | ? | -6% | 1%
C[C@H]1CN([C@@H](C)CO)C(=O)CCCn2nncc2CO[C@@H]1CN(C)Cc1ccc(-c2ccccc2)cc1 | 9.2µM* | 10µM* | 0% | /
COc1cc2c(NC3CCN(C(C)C)CC3)nc(N3CCCN(C)CC3)nc2cc1OCCCN(C)C | 3.2µM* | 6.3µM* | 5% | /
O=C(Cc1ccc(N2CCNC2=O)cc1)N1CCCC(Nc2cccc(F)c2)C1 (centres undefined) | 2.9µM* | 2.1µM* | 1% | 4%
SMILES | DT40 TDP1 CPT | DT40 TDP1 no CPT | ClpP mod | TDP1 block
Cn1c(=O)c(-c2cccs2)nc2cncnc21 | 21% | -21% | / | /
CCn1cc(C(=O)N[C@@H](C)C(=O)NCCCn2ccnc2)c(=O)c2cc3c(cc21)OCO3 | -2% | 13% | 3% | 3%
Nn1c(SCc2cc([N+](=O)[O-])cc3c2OCOC3)nnc1-c1cccnc1 | 1% | 0% | / | 3%
CCOC(=O)C1(C)CCCN(C(=O)c2ccc(OC)c(OC)c2)C1 (centres undefined) | -12% | -15% | 0% | /
CCn1c2ccccc2c2cc(CN3CCN(Cc4ccccc4F)CC3)ccc21 | ? | ? | ? | -5%[12.3 µM]
CCC1(C2CCN(Cc3ccc(OC)cc3)CC2)NC(=O)N(CC2COc3ccccc3O2)C1=O (centres undefined) | -16%[9.04 µM] | ? | / | /
c1ccc([C@H]2CN3C(=N2)Sc2ccccc23)cc1 | 18µM* | ? | 0% | -6%
COc1ccc(-c2nc3cnc(OC)nc3n(Cc3cccc(OC)c3)c2=O)cc1 | 5% | -11% | / | /
Cc1ccc(Nc2nc(C)nc(N)c2S(=O)(=O)c2ccccc2)cc1 | / | / | -2% | 7%
O=Cc1ccc(OCC(=O)NC(=O)NC2CCCCC2)cc1 | ? | ? | -3% | 3%
CCn1ncc(C2C(C(=O)Nc3ccc(C)cn3)=C(C)NC3=C2C(=O)CCC3)c1C (centres undefined) | 22% | 1% | 2% | -5%
COC(=O)c1cc(=O)n(Cc2ccc3c(c2)OCO3)c(=Nc2ccc(F)c(Cl)c2)s1 | 8.2µM* | 6.5µM* | -2% | 3%
COc1ccc(-n2c(=O)c(-c3ccc(Cl)cc3)nc3cnc(N4CCNCC4)nc32)cc1 | 5.2µM* | 12µM* | / | /
Cc1ccc2c(c1)/C(=N/OS(=O)(=O)c1ccccc1)CCS2 | ? | -21% | -1% | /
Cc1ccc(NS(=O)(=O)c2ccc(C(=O)NCc3ccncc3)cc2)cc1 | ? | ? | 1% | /
C=CCn1c2ccccc2n2nc(C)c(=O)nc12 | 3% | -3% | 22µM* | -5%
O=C(Cc1ccccc1)NCc1ccncc1 | -5% | 17% | / | 0%
CCn1c(=O)c2ccccc2n(Cc2cccc([N+](=O)[O-])c2)c1=O | 2% | ? | / | /
COc1ccc(NC(=O)CNC(=O)Cn2c(C)cc3ccccc3c2=O)cc1OC | 13µM* | 21µM* | -19% | 0%
CC1(C)CC(N2CCCC2)=CC(=[N+]2CCCC2)C1 | 0.41µM* | 0.29µM* | -3% | -1%
O=C(c1ccc2c(c1)OCO2)N(Cc1cc2cc3c(cc2nc1N1CCOCC1)CCC3)CC1CCCO1 (centres undefined) | 25% | -2% | / | /

Compound activity deposited in PubChem BioAssay by National Center for Advancing Translational Sciences (NCATS).
